These results are taken from PubChem BioAssay (EPA / NIEHS).

SMILES strings stand for the structures. Results filed as inconclusive are left out. Activity calls are given as the source filed them. How the source made its calls: active means hit-call score of the fitted dose curve at least 0.9, where 1 is the maximum; inconclusive means response in the unintended direction; inactive means score below 0.9.

Usually AC50 stands for the concentration at which the activity in the assay is half-maximal.

Test [1] in a line: Tanguay_ZF_120hpf_ActivityScore_legacy: (Legacy) Oregon State University Tanguay Lab 120 Hour Post-fertilization zebrafish Assay Score for Activity (AID 2283742). The gist of the method:
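Embryos are staged, enzymatically dechorionated at 4 hpf, placed individually at 6 hpf, then held in test chemical (0.64% DMSO) at 28C until 120 hpf. Mortality and malformations are scored by brightfield, with non-mortality endpoints skipped for dead embryos.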

Test [2] can be described thus: ACEA_AR_agonist_AUC_viability: ACEA Biosciences xCELLigence Real-Time Cell Analysis on Androgen Receptor Agonism for Viability (AID 2283775).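 On AC50: viability read 80 hours after compound addition.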 In outline: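 Read-out is area under the impedance curve at 80 h post-dose in 22Rv1 cells, with DMSO as baseline and signal loss taken as reduced viability. Compounds ran in duplicate from 100 uM final.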
A short description of test [3]: ACEA_AR_antagonist_AUC_viability: ACEA Biosciences xCELLigence Real-Time Cell Analysis on Androgen Receptor Antagonism for Viability (AID 2283776).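 Further: 22Rv1 human prostate cancer cells growing on impedance electrode plates; area under impedance growth curve at 80 h after dosing as viability; hits lower the growth signal relative to DMSO meaning cytotoxicity.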 In outline:
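22Rv1 prostate cells, continuous dosing up to 100 uM final (0.5% DMSO max), duplicate plates. Growth measured by impedance; AUC at 80 h, loss of signal vs DMSO.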

On to `NC1CCCCC1`, for which the call in test [1], in test [2] and in test [3] was inactive.
As to `O=[Si]=O`, the result in test [1] and in test [3] was inactive.
As to `CCCCCCCC(=O)OC`, the call in test [1] and in test [3] was inactive. Besides, the AC50 in test [2] is 13.9 µM (active).
With `CC(C)c1cccc(C(C)C)c1`, the compound was called inactive in test [1] and in test [3].
In the case of `CO[C@@H]1COCC[C@@H]1N[C@@H]1CC[C@@](C(=O)N2CCc3ncc(C(F)(F)F)cc3C2)(C(C)C)C1`, the compound was called inactive in test [1], in test [2] and in test [3].
Take `Cn1cnc2c1c(=O)[nH]c(=O)n2C`: the result in test [1], in test [2] and in test [3] was inactive.
As to `NC=O`, the outcome in test [1], in test [2] and in test [3] was inactive.
On to `O=C(O)c1[nH]n(-c2ccc(S(=O)(=O)O)cc2)c(=O)c1N=Nc1ccc(S(=O)(=O)O)cc1`, for which the call in test [1], in test [2] and in test [3] was inactive.
